# Screens as filed in PubChem.
# mut p53 react – restores mutant p53 pathway signaling in SW480 cells. hit rate 1.5% among 28,000. AID 624151. activation, % at 9.98 µM. SW480 PUMA-promoter luciferase, p53 mutant reactivation; in the data active means activation above about 52%; inconclusive means no clear call, values can overlap the other calls
# STK33 kin inh – inhibitors of human STK33 kinase. Q9BYT3. ADP-Glo luminescence, MBP substrate. inhibition, % at 12.5 µM. hit rate 0.44% among 27,000. AID 2322; in the data active means inhibition above about 20%; inconclusive means no clear call, values can overlap the other calls
# ID4 binder – binders of human ID4 protein; calls only; small molecule microarray, Flag-ID4 binding, fluorescence F/B; hit rate 1.2% among 31,000; P47928; call rule not given here;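 further: a binder raises fluorescence above local background on the spot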
# Target sequence (P47928 whole entry, looked up): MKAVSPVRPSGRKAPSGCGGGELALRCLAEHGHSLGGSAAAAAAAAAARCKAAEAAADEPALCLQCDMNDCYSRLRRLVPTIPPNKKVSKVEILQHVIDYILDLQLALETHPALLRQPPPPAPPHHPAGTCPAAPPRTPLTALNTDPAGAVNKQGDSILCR
# NOMO-1 viab – STK33 inhibitor candidate reducing NOMO-1 cell viability | NOMO-1 AML viability, CellTiter-Glo luminescence, 72 h | inhibition, % (concentration not given with the values) | hit rate 7.5% among 37,000 | AID 2330; in the data active means inhibition above about 80%; inconclusive means no clear call, values can overlap the other calls
# Numbers stand for hits; - = inactive; ? = inconclusive; . = no result shown; + = active, no number. This excerpt belongs to a sample that is enriched for hits.
SMILES,mut p53 react,STK33 kin inh,ID4 binder,NOMO-1 viab
C[C@@H]1CN([C@H](C)CO)C(=O)Cc2cc(NC(=O)Nc3ccc(C(F)(F)F)cc3)ccc2O[C@H]1CN(C)Cc1ccc(C(F)(F)F)cc1,.,-,.,94
COc1ccc(CN(C)C[C@H]2Oc3ccc(NC(=O)C4CC4)cc3C(=O)N([C@@H](C)CO)C[C@@H]2C)cc1,-,-,-,-
C=CCN(Cc1ccccc1)C(=O)[C@@H]1N(C(C)(C)C)C(=O)[C@H]2[C@H](C(=O)O)[C@@H]3C=C[C@]12O3,.,-,.,.
CC1=CC(C)C2(COC(=O)Nc3ccccc3)COC(c3cccnc3)C1C2C (stereo unspecified),.,.,.,105
COc1ccc(NC(=O)Nc2cccc3c2O[C@H](CN(C)Cc2ccc(C(=O)Nc4ccccc4N)cc2)[C@H](C)CN([C@@H](C)CO)C3=O)cc1,.,.,.,126.6
Nc1nonc1-c1nc2ccccc2n1CC(=O)Nc1cccc(Cl)c1Cl,-,-,-,118.9
Cc1cc(C(F)(F)F)n2ncnc2n1,-,.,-,.
COc1ccc(S(=O)(=O)N(C)CC(=O)NC2CCCC2)cc1C,-,-,-,-
C[C@@H]1CN([C@H](C)CO)C(=O)c2cc(NC(=O)Nc3ccc(F)cc3)ccc2O[C@@H]1CN(C)Cc1ccc(-c2ccccc2)cc1,.,.,.,92
COc1ccccc1CN(C)C[C@H]1OCc2cnnn2CCCC(=O)N([C@H](C)CO)C[C@H]1C,-,-,-,.
C[C@H]1CN([C@@H](C)CO)C(=O)c2cccc(NC(=O)Nc3ccc(C(F)(F)F)cc3)c2O[C@@H]1CN(C)Cc1ccc(Oc2ccccc2)cc1,-,.,.,89
COc1ccc(OC)c(S(=O)(=O)Nc2ccc(O)c3ccccc23)c1,-,-,-,127
Cc1noc(C)c1NC(=O)N(C)C[C@@H]1OCCCC[C@H](C)Oc2ccc(NS(=O)(=O)c3cccs3)cc2C(=O)N([C@@H](C)CO)C[C@@H]1C,-,.,+,.
COc1cccc(C(=O)NC(c2ccc([N+](=O)[O-])cc2)c2c(O)ccc3ccccc23)c1 (stereo unspecified),-,-,-,114
CC1(O)CC(=O)c2c(ccc3c2C(=O)c2cccc(O)c2C3=O)C1 (stereo unspecified),-,-,-,95
CCNC(=O)C[C@H]1C=C[C@@H](NC(=O)C2CC2)[C@H](CO)O1,.,.,-,.
O=C(NCCN1CCOCC1)c1ccc(Cl)c(S(=O)(=O)N2CCOCC2)c1,-,-,+,-
COc1ccc(C(c2ccc3cccnc3c2O)N2CCOCC2)cc1 (stereo unspecified),.,.,.,118
CC(C)NC(=O)Nc1ccc2c(c1)C(=O)N([C@H](C)CO)C[C@@H](C)[C@@H](CN(C)C(=O)Nc1ccc3c(c1)OCO3)O2,.,.,.,-
C[C@@H]1CN([C@@H](C)CO)C(=O)Cc2cc(NC(=O)Cn3cnnn3)ccc2O[C@@H]1CN(C)CC1CC1,.,-,.,-
COC(=O)c1c(NC(=S)Nc2ccc(CC(=O)O)cc2)sc(C)c1C,-,-,+,-
C=CCN1CCc2c(cc(O)c(O)c2Br)[C@@H](c2ccccc2)C1,.,-,-,109
C[C@@H]1CN([C@H](C)CO)C(=O)c2cc(NC(=O)Cc3cn(C)c4ccccc34)ccc2O[C@H]1CN(C)Cc1ccccc1,.,.,.,-
C[C@@H]1CN([C@H](C)CO)C(=O)Cc2cc(NS(=O)(=O)c3ccccc3)ccc2O[C@@H]1CN(C)Cc1ccc(C(=O)Nc2ccccc2N)cc1,.,.,.,116
COc1ccc(Cl)cc1NC(=O)CSc1nnc(-c2cc3cc(Br)ccc3o2)n1C,52,-,-,-
SMILES,mut p53 react,STK33 kin inh,ID4 binder,NOMO-1 viab
C[C@H]1CN([C@@H](C)CO)C(=O)Cc2cc(NC(=O)CCC(F)(F)F)ccc2O[C@H]1CN(C)S(=O)(=O)c1ccc(Cl)cc1,.,-,.,109
CC1(C)ONC(=O)N(c2ccccc2)C1=O,.,.,.,-
C[C@H]1CN([C@@H](C)CO)C(=O)c2ccccc2-c2ccccc2CO[C@@H]1CN(C)C(=O)Nc1ccnc(N2CCOCC2)c1,-,.,-,.
COC(=O)c1c(NC(=O)c2ccccc2N(C)S(=O)(=O)c2ccccc2)sc2c1CCCC2,-,-,-,117.1
CCOC(=O)c1sc(SCc2ccccc2)c2c1-c1sccc1N(C)S2(=O)=O,.,.,.,-
Cc1ccc(NC2=CC(=O)c3sc(C)nc3C2=O)cc1,-,.,-,.
C[C@H]1CN([C@@H](C)CO)C(=O)c2cccc(NC(=O)C3CC3)c2O[C@H]1CN(C)S(=O)(=O)c1ccc(Cl)cc1,.,.,.,-
C[C@@H]1CN([C@@H](C)CO)C(=O)c2cc(NC(=O)Nc3cccc4ccccc34)ccc2O[C@@H]1CN(C)Cc1ccc(Cl)c(Cl)c1,.,-,.,93
CCOC(=O)c1c(NC(=O)CSc2nnc3ccc4ccccc4n23)sc(C)c1C,-,-,-,-
Cc1ccc(S(=O)(=O)Nc2ccc3c(c2)C(=O)N([C@H](C)CO)C[C@H](C)[C@H](CN(C)Cc2ccc(C(F)(F)F)cc2)O3)cc1,.,.,.,93
C[C@H](CO)N1C[C@H](C)[C@H](CN(C)S(=O)(=O)c2ccc(Cl)cc2)Oc2c(NC(=O)Nc3ccc4c(c3)OCO4)cccc2C1=O,.,.,.,-
O=C1N(c2cccc(Cl)c2)C(=Nc2cccc(Cl)c2)SC12CC2,.,.,.,114
COC(=O)C1=CN(C23CC4CC(CC(C4)C2)C3)C=C(C(=O)OC)C1c1cccc(OC)c1,.,.,.,109
C[C@@H]1CN([C@@H](C)CO)S(=O)(=O)c2ccc(-c3ccccc3)cc2O[C@H]1CN(C)CC1CCCC1,-,.,-,.
C[C@H]1CN([C@@H](C)CO)C(=O)Cc2cc(NS(=O)(=O)c3ccccc3)ccc2O[C@@H]1CN(C)S(=O)(=O)c1ccc(F)cc1,-,-,-,-
Cc1cccc(NC(=O)c2cc(NC(=O)C3CCCCC3C(=O)O)ccc2N2CCCCC2)c1 (stereo unspecified),-,-,-,-
Cc1cccc(C(=O)Nc2cccc(OCC(=O)O)c2)c1,-,-,-,-
C[C@@H]1CN([C@@H](C)CO)C(=O)Cc2cc(NC(=O)Cn3cnnn3)ccc2O[C@@H]1CN(C)C(=O)NC1CCCCC1,-,-,-,-
C[C@@H]1CCCCO[C@@H](CN(C)C(=O)Nc2ccc(C(F)(F)F)cc2)[C@@H](C)CN([C@H](C)CO)C(=O)c2cc(NS(=O)(=O)c3ccccc3)ccc2O1,.,-,.,-
C[C@@H]1CCCCO[C@H](CN(C)C(=O)c2ccncc2)[C@@H](C)CN([C@H](C)CO)C(=O)c2cc(NC(=O)c3ccccc3)ccc2O1,.,-,.,-
CSc1sc(C(=O)Sc2ccccc2)c2c1S(=O)(=O)N(C)c1ccccc1-2,.,.,.,121
C[C@@H]1CN([C@H](C)CO)C(=O)c2cccc(NC(=O)c3ccc(-c4nccs4)cc3)c2O[C@@H]1CN(C)CC1CCCCC1,-,.,.,-
Cc1cc(OCC(=O)NCc2ccco2)ccc1Cl,-,-,-,.
COC(=O)COc1cccc(NC(=O)c2ccc(-c3ccccc3)cc2)c1,-,-,-,113
COC(=O)COc1cccc(NC(=O)c2ccccc2F)c1,-,-,-,122
